# About 83,000 compounds went through this panel and 20% of them were active in at least one assay; those are over-represented in the sample as a whole.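 Growth was measured after 48 h exposure to one concentration of compound in 96-well plates. Values under 10 count as active.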 Values without a mark were called inactive. Activity calls are given as the source filed them.
# Assays:
# Experiment in all cases: NCI-60 one-dose screen, 48 h (100 = growth as untreated, 0 = no growth, -100 = all killed)
# Settings in all cases: 10 µM unless noted
# SR leukemia = system: SR leukemia
# RPMI-8226 leukemia = system: RPMI-8226 leukemia
# OVCAR-8 ovarian = system: OVCAR-8 ovarian
# OVCAR-5 ovarian = system: OVCAR-5 ovarian
# OVCAR-4 ovarian = system: OVCAR-4 ovarian
# SK-OV-3 ovarian = system: SK-OV-3 ovarian
# IGROV1 ovarian = system: IGROV1 ovarian
# OVCAR-3 ovarian = system: OVCAR-3 ovarian
# HS 578T breast = system: HS 578T breast
# NCI/ADR-RES ovarian = system: NCI/ADR-RES ovarian
Compound,growth (SR leukemia),growth (RPMI-8226 leukemia),growth (OVCAR-8 ovarian),growth (OVCAR-5 ovarian),growth (OVCAR-4 ovarian),growth (SK-OV-3 ovarian),growth (IGROV1 ovarian),growth (OVCAR-3 ovarian),growth (HS 578T breast),growth (NCI/ADR-RES ovarian)
COc1cccc(-c2nc3occn3c2-c2ccnc(NCCNS(=O)(=O)c3ccc(C(F)(F)F)cc3)n2)c1,96.6%,69.2%,90.8%,116%,83.7%,103%,80.6%,96.7%,-23.5% (active),99.4%
Cc1cc2cc3ccc(N(C)C)cc3nc2cc1N,-2.93% (active),-19.1% (active),-2.19% (active),3.07% (active),-11.9% (active),-8.06% (active),-1.84% (active),-24.7% (active),-32.5% (active),42.4%
C=C1C(=O)O[C@H]2[C@H]1CC/C(COC(=O)NCc1c[nH]c3ccc(Cl)cc13)=C\CC[C@@]1(C)O[C@@H]21,7.4% (active),-35.5% (active),-59.2% (active),-27.7% (active),-54.7% (active),90.5%,-65.8% (active),-87.2% (active),25.3%,48.1%
CN(C)CCC(=O)c1ccc([N+](=O)[O-])cc1,97.8%,89%,110%,102%,100%,99.5%,109%,110%,107%,107%
NC1=NN=C(N)C1=Cc1cc2ccccc2n2nnnc12,94.4%,105%,98.1%,108%,105%,91.7%,103%,105%,94.7%,105%
C=C(C)[C@@H]1CC[C@]2(C(=O)N[C@@H](Cc3ccccc3)C(=O)OC)CC[C@]3(C)[C@H](CC[C@@H]4[C@@]5(C)CCC(=O)C(C)(C)[C@@H]5CC[C@]43C)[C@@H]12,85.3%,85.2%,100%,97.9%,73.5%,98.8%,88.7%,72.7%,96.4%,99.1%
CCCCCCNC(=O)Oc1ccc(/C(=C(\C)c2ccccc2)c2ccc(OCCCN(C)C)cc2)cc1,2.09% (active),81.6%,86.9%,85.5%,86.9%,95.6%,80.4%,89.7%,74%,81%
Cc1cc(C)c(S(=O)(=O)Oc2ccccc2[N+](=O)[O-])c(C)c1,15.7%,24.2%,29.8%,43.4%,42.9%,41.2%,30.2%,-24.1% (active),-16.4% (active),8.3% (active)
COc1ccc(/C=C2\Oc3cc(OCCCN4CCCCC4)ccc3C2=O)cc1OC,-18.7% (active),90.6%,94.4%,95.2%,89.4%,113%,93.9%,93%,92%,97.1%
Cc1ccc(-n2c3c(c(-c4ccccc4)c2-c2ccccc2)C2=NCCN2C=N3)cc1,80%,77.8%,75.2%,103%,78.5%,94.7%,62.6%,90.5%,94.8%,100%
Nc1n[nH]c2cccc(C#Cc3cccc(C(=O)Nc4cccc(C(F)(F)F)c4)c3)c12,72%,58.9%,76.3%,57.6%,66.2%,59.6%,30.3%,73.8%,40.5%,80.6%
CCN(CC)CCCC(C)Nc1cc(O)cc2cccnc12 (stereo not given),132%,97.3%,101%,105%,84.2%,119%,154%,90.2%,73.9%,102%
COc1ccc(/C=C/c2nc(Nc3ccc(Cl)cc3)c3ccccc3n2)cc1,-3.22% (active),52.9%,61.4%,73.2%,60.2%,83.6%,75.9%,67.2%,70.5%,65.7%
